Bioassay records (PubChem)
The list is not random: actives were taken first. Their share in the collection is about 6.7%.
SW480 rerep: inducers of DNA re-replication in SW480 colon cancer cells; SW480 DNA re-replication, Hoechst DNA content imaging, 48 h; Potency, µM (highest dose often 46.1 µM), most hits filed as activators; actives 1.8% (n = 340,000); also: nearly all actives have a fitted effect of over 55% in size
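Compounds, transferred as 23 nL by pin tool, were incubated with cells for 48 hr; DNA content per nucleus was then quantified by Hoechst staining and fluorescence plate imaging.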
KB-V1 MDR tox: KB-V1 MDR subline cytotoxicity; KB-V1 MDR cells viability, CellTiter-Glo, 72 h; Potency, µM (highest dose often 46.1 µM), hits mostly cytotoxic; actives 3.4% (n = 400,000); also: nearly all actives have a fitted effect of over 60% in size
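Cytotoxicity via CellTiter-Glo luminescence after 72 h compound exposure at 37 degrees C. Cells: drug-selected KB-V1 line, DMEM phenol-red free plus 10% FBS. Compounds tested at multiple concentrations; normalized data fitted to concentration-effect curves.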
KB-3-1 tox: KB-3-1 parental cell cytotoxicity | AID 1347075 | Potency, µM (titrated, usually from 46.1 µM), hits mostly cytotoxic | actives 1.4% (n = 400,000) | KB-3-1 viability, CellTiter-Glo ATP luminescence, 72 h; also: nearly all actives have a fitted effect of over 60% in size
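Screening of KB-3-1 cells (DMEM, 10% FBS, phenol-red free) ran from lowest to highest compound concentration; after 72 h at 37 °C viability was read luminescently and curves fitted.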
PINK1 modulator: modulators of PINK1 expression. AID 624263. Potency, µM (highest dose often 76.6 µM), hits mostly activators. PINK1 immunofluorescence, high-content cytometry, 24 h. actives 0.2% (n = 410,000); active = well fitted activation curve with a large enough effect; inconclusive = small, poorly fitted or top-dose-only effect; cell line not stated here; also: nearly all actives have a fitted effect of over 65% in size
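Stable cell line treated 24 h with compounds at 5 concentrations (CCCP controls), then fixed and immunostained for PINK1 plus nuclear and cell stains; PINK1 immunofluorescence quantified by laser-scanning microplate cytometry.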
MCF10A rerep: induces DNA re-replication in MCF 10a normal breast cells | MCF 10A DNA re-replication, Hoechst nuclear intensity, 48 h | Potency, µM (doses to about 46.1 µM), usual class: activators | actives 2.9% (n = 350,000); also: nearly all actives have a fitted effect of over 50% in size
Large screens that a line does not name were inactive; ! = not confirmed by another sample. Unless noted, calls follow the shape of the dose curve; as a rule, active = well fitted curve in the direction sought with a large enough effect; inconclusive = small, poorly fitted or top-dose-only effect, or another doubt; inactive = no such curve, though single readings can be large; an effect the other way counts as inactive or inconclusive.

O=C(Cn1cnc2onc(-c3ccc(F)cc3)c2c1=O)Nc1ccc(F)c(Cl)c1	none (no result: SW480 rerep, MCF10A rerep)
O=C(CCCN1C(=O)/C(=C/c2cccc(Br)c2)SC1=S)NCCCN1CCOCC1	KB-V1 MDR tox inconclusive, KB-3-1 tox inconclusive, MCF10A rerep 23.1µM
Cc1cc(C)n2nc(CC#N)c(C#N)c2n1	KB-V1 MDR tox inconclusive
COc1ccc([C@H]2CC(=O)C=C(c3ccc(Oc4ccccc4)cc3)C2)cc1OC	KB-V1 MDR tox inconclusive, KB-3-1 tox inconclusive
Nc1ccn(C2OC(COP(=O)(O)O)C(O)C2O)c(=O)n1 (stereo not drawn)	SW480 rerep 0.651µM, KB-V1 MDR tox inconclusive, KB-3-1 tox inconclusive, MCF10A rerep inconclusive
O=C(COC(=O)C1(c2ccccc2F)CCCC1)N1CCc2ccccc21	none
CC(C)C[C@@H](NC(=O)[C@@H](Cc1ccccc1)NC(=O)c1cnccn1)B(O)O	SW480 rerep 0.0042µM (no result: KB-V1 MDR tox, KB-3-1 tox, PINK1 modulator)
CC(C)NC(=O)COC(=O)c1cc(=O)[nH]c2ccccc12	none
Cc1cn([C@H]2C[C@H](O)[C@@H](/C=C/C(=O)NCc3ccco3)O2)c(=O)[nH]c1=O	none (no result: SW480 rerep, MCF10A rerep)
CCOc1cc(/C=C2\C(=N)N3N=C(S(C)(=O)=O)SC3=NC2=O)ccc1OCCOc1cccc(OC)c1	MCF10A rerep 23µM
Cc1cc(C)nc(SCC(=O)Nc2ccccc2[N+](=O)[O-])n1	KB-V1 MDR tox 23.1µM
CC(C)C(=O)NC(c1ccccc1Cl)c1c(O)ccc2ccccc12 (stereo not drawn)	PINK1 modulator inconclusive
CCCCn1nnc(NC(=O)c2ccc(-c3ccccc3[N+](=O)[O-])o2)n1	none
Cc1nn(-c2ccc3ccccc3c2)c(=O)c2ccccc12	none
COc1cccc(C(=O)Nc2ccc(-c3nc4ccccc4[nH]3)cc2)c1	none (no result: SW480 rerep, PINK1 modulator, MCF10A rerep)
COCCNC(=O)Nc1ccc2c(c1)N(C)C(=O)CS2	none (no result: PINK1 modulator)
COc1cc2c3nnc(-c4ccc(F)cc4)c-3cn(Cc3ccc(C)cc3)c2cc1OC	KB-3-1 tox inconclusive, PINK1 modulator inconclusive, MCF10A rerep inconclusive
CCOc1ccccc1NC(=O)C(=O)Nc1ccc2nc3n(c(=O)c2c1)CCCCC3	KB-V1 MDR tox inconclusive (no result: SW480 rerep, MCF10A rerep)
O=C(NCCNc1ccc([N+](=O)[O-])cc1)c1cccc(Br)c1	none
Cc1cc(C(=O)Nc2ccccc2-c2nc(CNC(=O)C3(C)CCCCC3)c(C)o2)c(C)o1	none (no result: SW480 rerep, KB-V1 MDR tox, KB-3-1 tox, MCF10A rerep)
CCn1c(=O)c2sccc2n2c(CCCC(=O)N3CCN(c4ccc(OC)cc4)CC3)nnc12	none (no result: SW480 rerep, KB-V1 MDR tox, KB-3-1 tox, MCF10A rerep)
COc1ccc(C(=O)/C=C/C(=O)N(Cc2ccccc2OC)C(C(=O)NC2CCCCC2)c2ccncc2)c(O)c1 (stereo not drawn)	KB-V1 MDR tox inconclusive, KB-3-1 tox inconclusive, MCF10A rerep inconclusive
O=C1c2oc3ccccc3c(=O)c2C(c2ccccc2)N1Cc1ccc2c(c1)OCO2 (stereo not drawn)	KB-V1 MDR tox inconclusive, KB-3-1 tox inconclusive (no result: SW480 rerep, MCF10A rerep)
COCCn1c(SCC(=O)Nc2ccc(S(=O)(=O)N3CCOCC3)cc2)nc2ccccc21	KB-V1 MDR tox 5.2µM
CN1C(=O)C(O)(CC(=O)c2cccnc2)c2ccccc21 (stereo not drawn)	MCF10A rerep inconclusive
COc1ccc(-n2nnnc2SCC(=O)Nc2ccc3c(c2)OCCO3)cc1OC	KB-V1 MDR tox 9.2µM, KB-3-1 tox inconclusive
Clc1ccc(-c2nnc3sc(-c4ccc(Br)o4)nn23)c(Cl)c1	KB-V1 MDR tox inconclusive, MCF10A rerep 9.2µM
O=C(CCc1ccc(S(=O)(=O)NCc2ccccc2)cc1)NCc1ccco1	KB-V1 MDR tox 20.6µM
COCCNc1nc2nonc2nc1N(C)Cc1cccc2cnccc12	SW480 rerep 4.6µM
COc1cccc(CNC(=O)COc2ccc(C(=O)c3ccccc3)cc2)c1	SW480 rerep inconclusive, KB-V1 MDR tox 21µM, KB-3-1 tox inconclusive, MCF10A rerep inconclusive
Cc1ccc(CN2CC(C(=O)N3CCN(S(=O)(=O)c4ccc(C)cc4C)CC3)CC2=O)cc1 (stereo not drawn)	KB-V1 MDR tox 16µM
Cc1ccc(Nc2c(-c3ccccn3)nc3ccc(C)cn23)cc1	SW480 rerep 21µM, KB-V1 MDR tox inconclusive, KB-3-1 tox inconclusive, PINK1 modulator inconclusive
Cc1ccc(Cl)cc1N1CCN(C(=O)c2cc3c(=O)n(C)c4ccccc4c3n2C)CC1	KB-V1 MDR tox 2.6µM, KB-3-1 tox inconclusive
COc1ccc(Cc2c(-c3cccc(Br)c3)nc3c(C)cc(Br)cn23)c(C)c1	none (no result: SW480 rerep, MCF10A rerep)
CC(C)Nc1ccc(Nc2ccnc3cc4ccccc4cc23)cc1	KB-V1 MDR tox inconclusive, KB-3-1 tox 16.4µM, MCF10A rerep inconclusive
Cc1ccc(C)c(N2CCN(C(=O)CCS(=O)(=O)c3ccc4c(c3)oc(=O)n4C)CC2)c1	KB-V1 MDR tox 6.51µM!, KB-3-1 tox inconclusive
CCOc1ccccc1OCC(=O)Nc1ccc(S(=O)(=O)Nc2nc(C)cc(C)n2)cc1	KB-V1 MDR tox 18.4µM
Cc1cc(C)c(S(=O)(=O)Nc2ccccc2-c2ccccc2)c(C)c1	KB-V1 MDR tox 18.4µM, KB-3-1 tox inconclusive, PINK1 modulator inconclusive, MCF10A rerep inconclusive
Cc1cccc(OCCCN2CCCCCC2)c1	none
CCOC(=O)[C@H](CCc1ccccc1)N[C@@H](C)C(=O)N1Cc2ccccc2C[C@H]1C(=O)O	MCF10A rerep 0.12µM
CS(=O)(=O)N1Cc2ccccc2CC1C(=O)O (stereo not drawn)	none
CCOC(=O)c1ccc(Nc2nnc(C(C)(C)C)c(=O)[nH]2)cc1	SW480 rerep inconclusive, KB-V1 MDR tox inconclusive, KB-3-1 tox inconclusive, PINK1 modulator 25.1µM, MCF10A rerep inconclusive
Cc1ccccc1CN(c1ccc(C(=O)NCCC2=CCCCC2)cc1)S(C)(=O)=O	KB-V1 MDR tox 13µM, KB-3-1 tox inconclusive
O=C(c1ccc2c(c1)C(=O)N(CCCO)C2=O)c1ccc2c(c1)C(=O)N(CCCO)C2=O	none
Cc1nc2ccc(NC(=O)Cc3ccc4c(c3)OCCO4)cc2s1	KB-V1 MDR tox 14.6µM
O=C(Nc1nccs1)c1ccc(Br)cc1	SW480 rerep 14.6µM
Cc1ccc(Cl)cc1N1CCN(S(=O)(=O)c2ccc3c(c2)oc(=O)n3C)CC1	KB-V1 MDR tox 13µM
CCOC(=O)C1=C(C)NC(SCC(=O)OC)=C(C#N)C1c1ccc(C(=O)OC)cc1 (stereo not drawn)	MCF10A rerep inconclusive
CSc1ccc(CN(C)CC(=O)NC(=O)NCCC2=CCCCC2)cc1	KB-V1 MDR tox 21µM
COc1ccc(S(=O)(=O)N2CCCC2CNC(=O)C(=O)NCCc2ccccc2)cc1 (stereo not drawn)	SW480 rerep inconclusive, KB-V1 MDR tox 4.61µM, KB-3-1 tox 8.2µM, PINK1 modulator inconclusive, MCF10A rerep inconclusive
O=C(O)COc1ccc2c(c1)O/C(=C\c1ccco1)C2=O	KB-V1 MDR tox inconclusive
Cc1ccc(NC(=O)c2cc3ccccn3n2)cc1F	none (no result: SW480 rerep, MCF10A rerep)
COCCN(CCOC)Cc1cc(=O)oc2cc(C)cc(C)c12	none (no result: SW480 rerep, MCF10A rerep)
CC(C)CCNC(=O)Nc1ccc2c(c1)N(C)C(=O)CS2	KB-V1 MDR tox 20.6µM
